One assay relates to HeLa. The assay is described as follows: Primary qHTS to identify gynecologic anti-cancer compounds using libraries of approved drugs and bioactive compounds (AID 1345084). Further: nearly all actives have a fitted effect of over 55% in size. The note with it: Gynecologic cancer cell panel viability, ATPlite luminescence, 48 h; series mostly up to 57.5 µM. The procedure, abridged: (§1)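 ATP-based viability (ATPlite), 1,000 cells/well, 16 h pre-incubation, 48 h compound at 37 C, 5% CO2, 15 min RT before read.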
For orientation: qHTS replaces the single test concentration by a dilution series.

A further assay deals with Hek293T. The assay is described as above. As to conditions: Gynecologic cancer cell panel viability, ATPlite luminescence, 48 h, control line for the selectivity index; series mostly up to 57.5 µM. The gist of the method: as §1
On the technique in general: ATP-based viability assays read luminescence as a measure of living cells.

In a further assay the test system is JEG-3. The assay is described as above. The note with it: Gynecologic cancer cell panel viability, ATPlite luminescence, 48 h; series mostly up to 57.5 µM. The gist of the method:
as §1

A further assay relates to OV90. Described as above. The note with it: Gynecologic cancer cell panel viability, ATPlite luminescence, 48 h; series mostly up to 57.5 µM. The gist of the method:
as §1

In the next assay the test system is PA-1. Described as above. As to conditions: Gynecologic cancer cell panel viability, ATPlite luminescence, 48 h; series mostly up to 57.5 µM. The procedure, abridged:
as §1

A further assay relates to SKOV3. The description is as above. As to conditions: Gynecologic cancer cell panel viability, ATPlite luminescence, 48 h; series mostly up to 57.5 µM. The gist of the method:
as §1

Another assay relates to Tov-21-G. The assay is described as above. As to conditions: Gynecologic cancer cell panel viability, ATPlite luminescence, 48 h; series mostly up to 57.5 µM. The procedure, abridged:
as §1

For another assay, the system named is Tov112D. The description is as above. As to conditions: Gynecologic cancer cell panel viability, ATPlite luminescence, 48 h; series mostly up to 57.5 µM. The procedure, abridged:
as §1

The nature of assay [1]: Drug repurposing screens with cells derived from glioblastoma tumor samples (AID 1345199). Further: nearly all actives have a fitted effect of over 40% in size. Further: potency means the concentration at half of the fitted maximal effect. As to conditions: GBM patient neurospheres viability, ATP luminescence, 48 h. The procedure, abridged:
(§2)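 Four patient lines of CD133+ GBM neurospheres were screened at several concentrations; hits were retested in those lines plus three slower-growing GBM lines, using 48-hour treatment and ATP-based viability.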

The next assay concerns astro. The description is as above. The note with it: viability, ATP luminescence, 48 h; series mostly up to 45.9 µM. The gist of the method:
as §2

Where [2] appears, read: at 45.9 µM (top of the series), tumour line B.
Where [3] appears, read: at 45.9 µM (top of the series), tumour line D.
[4] abbreviates: at 46 µM (top of the series), tumour line A.
Where [5] appears, read: at 46.1 µM (top of the series), tumour line C.
The mark [6] stands for this setting: at 20 µM (top of the series), tumour line C.
[7] abbreviates: at 21.2 µM (top of the series), tumour line B.
Setting [8] is: at 21.2 µM (top of the series), tumour line D.
The mark [9] stands for this setting: at 21.3 µM (top of the series), tumour line A.

“And” between values parts separate entries of the source, which are not always exact repeats. Identical values can stand only once. Results filed as inconclusive are left out. Values without a mark were called inactive. The source made the active and inactive calls. The call rests on the fitted dose curve; in most records, active means well fitted curve in the direction sought with a large enough effect; inconclusive means small, poorly fitted or top-dose-only effect, or another doubt; inactive means no such curve, though single readings can be large; an effect the other way counts as inactive or inconclusive.
On the % scale 0 is the no-effect control and ±100 the full control effect.

Consider `COc1cc(C(=O)N2CCOCC2)cc(OC)c1OC`, for which the Potency result with HeLa, with Hek293T, in the assay on JEG-3, in the assay on OV90, in the assay with PA-1 and in the assay on SKOV3 was “inactive” each time. Also, the Potency entry with Tov-21-G, with Tov112D and with astro was “inactive” each time. In addition, the activity, negative = cell killing in [1] (setting [2]) is 8.47% and -7.54%; in assay [1] (setting [3]), 3.68% and -23%; in assay [1] (setting [4]), -14.2%; in [1] (setting [5]), -7.33% and -2.64%.

Regarding `Cc1cc2c(cc1S(N)(=O)=O)S(=O)(=O)CCC2`, the Potency entry in the assay with HeLa, in the assay with Hek293T, in the assay on JEG-3, in the assay with OV90, in the assay on PA-1 and in the assay with SKOV3 was “inactive” in each case. Also, the Potency entry with Tov-21-G, in the assay with Tov112D and with astro was “inactive” in each case. Besides, the activity, negative = cell killing is 4.86% in assay [1] (setting [6]), -8.12% in [1] (setting [7]), 3.88% in [1] (setting [8]) and -0.554% in assay [1] (setting [9]).

As to `O=C1Nc2ccc(Cl)cc2[C@@](C#CC2CC2)(C(F)(F)F)O1`, the Potency result in the assay with HeLa, in the assay on Hek293T, with JEG-3, in the assay with OV90, in the assay with PA-1 and in the assay on SKOV3 was “inactive” throughout. For the same molecule, the Potency entry in the assay on Tov-21-G and in the assay on Tov112D was “inactive” throughout. Also, the activity, negative = cell killing is -20.8% in assay [1] (setting [2]) and -5.83% in [1] (setting [5]). For the same molecule, the Potency in [1] (tumour line A) is 17.8 µM (active).

On to `O=C(O)c1ccccc1O`, for which the Potency entry in the assay on HeLa, with Hek293T, with JEG-3, in the assay with OV90, in the assay on PA-1 and in the assay on SKOV3 was “inactive” in each case. The Potency entry in the assay on Tov-21-G, in the assay with Tov112D and in the assay on astro was “inactive” each time. Also, the activity, negative = cell killing in [1] (setting [2]) was -1.6% and -1.62%; in assay [1] (setting [3]) it was -9.17% and -18.2%; in assay [1] (setting [4]), -20.3%; in assay [1] (setting [5]), -6.51% and 1.73%.

With `N[C@H](C(=O)O)c1ccc(O)cc1`, the Potency result in the assay with HeLa, in the assay with Hek293T, with JEG-3, in the assay on OV90, in the assay on PA-1 and in the assay on SKOV3 was “inactive” each time. For the same molecule, the Potency result in the assay with Tov-21-G, in the assay with Tov112D and in the assay with astro was “inactive” in each case. Also, the activity, negative = cell killing in assay [1] (setting [2]) is -10.5%; in [1] (setting [3]), -7.17%; in assay [1] (setting [4]), -28.4%; in assay [1] (setting [5]), -10.2%.

For the molecule `CC(=O)CCC(=O)O`, the Potency result in the assay on HeLa, with Hek293T, in the assay on JEG-3, in the assay with OV90, in the assay on PA-1 and in the assay on SKOV3 was “inactive” throughout. In addition, the Potency result in the assay with Tov-21-G, in the assay with Tov112D and in the assay on astro was “inactive” throughout. Moreover, the activity, negative = cell killing in assay [1] (setting [2]) is -11.2%; in [1] (setting [3]) it was -13.2%; in [1] (setting [4]), -21%; in assay [1] (setting [5]), -0.404%.

Take `O=C(O)CC(O)C(=O)O` (stereo not drawn): the Potency entry in the assay with HeLa, in the assay on Hek293T, with JEG-3, in the assay with OV90, with PA-1 and in the assay with SKOV3 was “inactive” each time. Besides, the Potency entry with Tov-21-G, in the assay on Tov112D and in the assay on astro was “inactive” in each case. Further, the activity, negative = cell killing is -10.7% in assay [1] (setting [2]), -4.49% in [1] (setting [3]), -24.7% in assay [1] (setting [4]) and -13.6% in assay [1] (setting [5]).

For `COc1cc2[nH]c(=O)[nH]c(=O)c2cc1OC`, the Potency result in the assay on HeLa, in the assay with Hek293T, in the assay with JEG-3, in the assay with OV90, in the assay on PA-1 and with SKOV3 was “inactive” in each case. Besides, the Potency result with Tov-21-G, with Tov112D and with astro was “inactive” each time. The activity, negative = cell killing in [1] (setting [6]) was -13.5%; in assay [1] (setting [7]) it was -9.77%; in assay [1] (setting [8]), 1.35%; in assay [1] (setting [9]) it was -29.6%.

For `CCn1cc(C(=O)O)c(=O)c2cnc(N3CCNCC3)nc21`, the Potency entry in the assay on HeLa, with Hek293T, in the assay on JEG-3, in the assay with OV90, in the assay with PA-1 and in the assay with SKOV3 was “inactive” throughout. Moreover, the Potency entry in the assay with Tov-21-G, with Tov112D and in the assay with astro was “inactive” each time. For the same molecule, the activity, negative = cell killing was -6% in assay [1] (setting [6]), -11.9% in [1] (setting [7]), -14.4% in [1] (setting [8]) and -22% in assay [1] (setting [9]).

As to `CN(C)CC[C@@H](c1ccc(Cl)cc1)c1ccccn1`, the Potency result in the assay with HeLa, in the assay on Hek293T, with JEG-3, with OV90, with PA-1 and with SKOV3 was “inactive” each time. The Potency result in the assay on Tov-21-G, with Tov112D and with astro was “inactive” in each case. Also, the activity, negative = cell killing in [1] (setting [2]) is -9.08%; in assay [1] (setting [3]), -26.8%; in [1] (setting [5]) it was -11.4%. Further, the Potency in assay [1] (tumour line A) is 14.1 µM (active).

`O=C(Oc1ccccc1C(=O)O)c1ccccc1O`: the Potency result in the assay with HeLa, with Hek293T, with JEG-3, in the assay with OV90, with PA-1 and in the assay on SKOV3 was “inactive” each time. Moreover, the Potency result with Tov-21-G, in the assay with Tov112D and in the assay on astro was “inactive” throughout. Also, the activity, negative = cell killing is -6.94% in assay [1] (setting [2]), -16.8% in assay [1] (setting [3]), -11.8% in assay [1] (setting [4]) and 0.529% in assay [1] (setting [5]).

Take `COc1ccc(Cl)cc1C(=O)NCCc1ccc(S(=O)(=O)NC(=O)NC2CCCCC2)cc1`: the Potency result in the assay on HeLa, in the assay on Hek293T, with JEG-3, with OV90, in the assay with PA-1 and with SKOV3 was “inactive” in each case. The Potency result in the assay on Tov-21-G, with Tov112D and with astro was “inactive” each time. In addition, the activity, negative = cell killing in assay [1] (setting [2]) was 5.08%; in assay [1] (setting [3]), -17.4%; in [1] (setting [4]), -29%; in assay [1] (setting [5]), -8.3%.

Regarding `CO/N=C(\C(=O)N[C@@H]1C(=O)N2C(C(=O)O)=C(CSc3nc(=O)c(O)nn3C)CS[C@H]12)c1csc(N)n1`, the Potency entry with HeLa, in the assay with Hek293T, with JEG-3, with OV90, in the assay with PA-1 and with SKOV3 was “inactive” throughout. For the same molecule, the Potency result in the assay with Tov-21-G, in the assay on Tov112D and in the assay on astro was “inactive” in each case. Further, the activity, negative = cell killing in [1] (setting [2]) is -2.24%; in assay [1] (setting [3]), -10.7%; in assay [1] (setting [4]), -24.8%; in assay [1] (setting [5]), -11.4%.

For the molecule `C#CCN(C)Cc1ccccc1`, the Potency entry in the assay with HeLa, in the assay on Hek293T, in the assay on JEG-3, with OV90, in the assay on PA-1 and with SKOV3 was “inactive” each time. The Potency entry with Tov-21-G, in the assay on Tov112D and in the assay with astro was “inactive” throughout. Besides, the activity, negative = cell killing in [1] (setting [6]) was -8.08%; in [1] (setting [7]), -12.4%; in [1] (setting [8]), -7.66%; in [1] (setting [9]), -32.1%.

As to `CC(=O)Oc1c(C)c(C)c2c(c1C)CC[C@@](C)(CCC[C@H](C)CCC[C@H](C)CCCC(C)C)O2`, the Potency result in the assay with HeLa, in the assay with Hek293T, in the assay on JEG-3, in the assay with OV90, in the assay with PA-1 and in the assay with SKOV3 was “inactive” throughout. Besides, the Potency entry in the assay on Tov-21-G, with Tov112D and with astro was “inactive” throughout. In addition, the activity, negative = cell killing in [1] (setting [2]) is -3.11% and -14.8% and -20.3%; in assay [1] (setting [3]), -2.72% and -19.7% and -14.1%; in assay [1] (setting [4]), -21.7% and -44.1%; in assay [1] (setting [5]), -8.98% and 2.94% and -0.939%.

Values taken from PubChem BioAssay (NCATS).
